Rango dissoc inh = qHTS Assay for Inhibitors of RanGTP induced Rango (Ran-regulated importin-beta cargo) - Importin beta complex dissociation; Snurportin-1 (Homo sapiens) + GTP-binding nuclear protein Ran (Homo sapiens) + Importin …; Biochemical FRET Rango-importin beta, RanGTP-induced dissociation; Potency, µM (highest dose often 46.1 µM), inactives show at the highest dose activity change, negative = inhibition; 340,000 compounds, 0.071% hits; calls by dose curve; note: % of control where 0% means no effect; nearly all actives have a fitted effect of over 45% in size
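Quantitative HTS using a FRET biosensor: 0.1 uM Rango, 0.25 uM importin beta, 0.6 uM Ran, 2 mM GTP, 0.2 uM RCC1 final, PBS with DTT, Tween-20 and BSA. Post-read taken 45 min after Ran addition.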
A549 tox = Nrf2 qHTS screen for inhibitors: counterscreen for cytotoxicity; 390,000 compounds, 0.16% hits; Potency, µM (doses to about 46 µM), for inactives: at the top dose activity change, negative = cytotoxicity, most hits filed as inhibitors; A549 ARE-Fluc cells, CellTiter-Fluor viability, 18-24 h; note: % is set by controls: 0 for no effect and ±100 for the full control effect
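A549 ARE_Fluc cells in 5% FBS OPTI-MEM were exposed to compounds in concentration-response for 18-24 h at 37 deg C. Viability was read by CellTiter-Fluor fluorescence (Ex 405/Em 525) after 30 min, before the luciferase read.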
Nrf2 inh = Nrf2 qHTS screen for inhibitors; A549 ARE-Fluc reporter, luciferase luminescence, 18-24 h; Potency, µM (titrated, usually from 46 µM), inactives show top-dose activity change, negative = inhibition, hits mostly inhibitors; 360,000 compounds, 2.1% hits; note: % is set by controls: 0 for no effect and ±100 for the full control effect; nearly all actives have a fitted effect of over 60% in size
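Nrf2 activity is the BugLite luminescence, read 15 min after reagent at room temperature, following CellTiter-Fluor cytotoxicity readout (30 min, 37C). Compound titrations were applied for 18-24 h to 5000 A549 ARE_Fluc cells/well in 5% FBS OPTI-MEM.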
Rango complex inh = qHTS Assay for Inhibitors of Rango (Ran-regulated importin-beta cargo) - Importin beta complex formation. Importin subunit beta-1 (Homo sapiens), Q14974. Potency, µM (series often up to 92.2 µM), for inactives: at the highest dose inhibition of complex formation. Rango CFP/YFP FRET sensor + importin beta, 45 min. AID 540263, 2011. 340,000 compounds, 0.031% hits; calls by dose curve;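 note: 0% = DMSO wells and 100% = buffer wells lacking importin beta; nearly all actives have a fitted effect of over 15% in size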
Target sequence (Q14974 whole entry, looked up): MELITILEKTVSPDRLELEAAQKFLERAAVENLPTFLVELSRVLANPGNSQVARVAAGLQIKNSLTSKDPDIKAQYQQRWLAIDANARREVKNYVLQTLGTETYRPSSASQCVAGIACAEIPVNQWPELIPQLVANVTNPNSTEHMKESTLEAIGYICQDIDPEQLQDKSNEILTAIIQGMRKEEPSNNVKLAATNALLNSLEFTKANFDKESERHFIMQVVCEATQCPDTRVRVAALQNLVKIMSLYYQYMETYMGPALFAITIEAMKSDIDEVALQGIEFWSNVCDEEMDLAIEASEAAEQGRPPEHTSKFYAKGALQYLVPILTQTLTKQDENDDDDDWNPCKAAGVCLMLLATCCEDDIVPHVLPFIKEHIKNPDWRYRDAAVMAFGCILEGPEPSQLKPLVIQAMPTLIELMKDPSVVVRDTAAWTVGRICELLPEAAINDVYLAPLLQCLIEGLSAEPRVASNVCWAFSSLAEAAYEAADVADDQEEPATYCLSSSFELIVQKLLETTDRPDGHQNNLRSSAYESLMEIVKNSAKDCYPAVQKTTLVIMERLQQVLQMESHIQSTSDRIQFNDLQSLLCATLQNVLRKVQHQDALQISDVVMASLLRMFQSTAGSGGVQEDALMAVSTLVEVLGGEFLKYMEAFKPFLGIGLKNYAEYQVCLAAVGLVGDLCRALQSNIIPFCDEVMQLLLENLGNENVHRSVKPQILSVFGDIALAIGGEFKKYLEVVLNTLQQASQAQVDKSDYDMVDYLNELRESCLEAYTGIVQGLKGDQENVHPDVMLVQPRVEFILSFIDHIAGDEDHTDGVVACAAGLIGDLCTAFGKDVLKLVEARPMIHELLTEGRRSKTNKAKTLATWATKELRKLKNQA
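FRET biosensor (snurportin 1 IBB flanked by EYFP and cerulean), 50 nM, with compound 5 min, then 0.125 microM importin beta in PBS, 1 mM DTT, 0.02% Tween-20, 0.1% BSA. CFP/YFP ratio read after 45 min at room temperature; pre-read flags interference.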
Nrf2 ARE act = qHTS of Nrf2 Activators. AREc32 ARE-luciferase reporter (MCF7-derived line), luminescence, 24 h. Potency, µM (titrated, usually from 46.1 µM), for inactives: at the highest dose activation, actives largely listed as activators. 410,000 compounds, 0.31% hits; note: % of control where 0% means no effect; nearly all actives have a fitted effect of over 65% in size
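Nrf2 activation is followed as ARE-luciferase induction in the AREc32 line after one day of compound treatment; luminescence is read with Steady-Glo.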
Starred values were filed as active, the others as inactive; ? = inconclusive; . = not tested or not shown; [ ] = another dose, or the depositor's remark. Shown are actives, neighbours in structure and some others; about 2.3% of the full set was active somewhere. Unless noted, calls come from the whole dose curve; as a rule, active = well fitted curve in the direction sought with a large enough effect; inconclusive = small, poorly fitted or top-dose-only effect, or another doubt; inactive = no such curve, though single readings can be large; an effect the other way counts as inactive or inconclusive. Potency is the fitted concentration of half-maximal effect.

SMILES | Rango dissoc inh | A549 tox | Nrf2 inh | Rango complex inh | Nrf2 ARE act
COc1ccc(Cc2noc(CN3CCN(c4ccc(Cl)cn4)CC3)n2)cc1OC | -14% | -12% | 26µM* | 0% | 0%
CCOc1ccc(C(=O)Nc2ccc(Cc3ccncc3)cc2)cc1Br | 7% | ? | 15µM* | 7% | 3%
O=S1(=O)N=C(Oc2ccc(-c3ccccc3)cc2)c2ccccc21 | . | 6% | 16% | . | .
c1nc(NCCCN2CCCCC2)c2cc(-c3ccc4c(c3)OCO4)ccc2n1 | . | -6% | 0% | . | .
CCc1ccc(CNC(=O)c2cccc(-n3cnc4cccnc43)c2C)cc1 | . | -2% | -24% | . | 4%
CC(O)CNc1nc(N)[nH]c(=O)c1N=Nc1ccccc1 (centres undefined) | -2% | -23% | 0% | 0% | 4%
CN(CCC#N)C(=O)COC(=O)c1ccccc1C(=O)c1ccc(Cl)c([N+](=O)[O-])c1 | 28% | -17% | -27% | -1% | 16µM*
CCc1ccc(/C=C2\SC(=S)N(CCC(=O)Nc3cc(C)on3)C2=O)cc1 | 1% | 2% | 6.5µM* | 4% | -1%
CC(C)c1ccccc1NC(=O)COC(=O)CCN1C(=O)/C(=C\C=C\c2ccccc2)SC1=S | 21% | ? | 10µM* | 19% | 9%
O=C(Cn1c(=O)n(Cc2ccc(Cl)cc2)c(=O)c2cccnc21)Nc1ccccc1C(F)(F)F | . | -5% | 6% | . | 0%
O=C1Nc2c(c(=O)[nH]c(=O)n2-c2ccccc2)C1(NS(=O)(=O)c1ccc(Cl)cc1)C(F)(F)F (centres undefined) | . | 6% | 16% | . | 0%
COc1ccccc1OCC(=O)/C=C1/N(C)c2ccccc2C1(C)C | -2% | -8% | ? | 7% | 0%
Cc1ccc(-c2nnc(NC(=O)c3ccco3)o2)c(C)c1 | -20% | 0% | -7% | 4% | 8%
Cc1cc[n+](CC(=O)c2ccccc2)c2ccccc12 | 2% | -3% | -14% | 0% | 0%
CCC(NC(=O)c1cc(COc2cc(C)c(Cl)c(C)c2)on1)c1ccncc1 (centres undefined) | 1% | -2% | 8% | ? | 7%
CC(C)c1nc(SCC(=O)Nc2ccc3c(c2)OCCO3)n[nH]1 | 6% | 3% | 6% | 0% | 0%
COc1ccc(C(=O)Nc2ccc(Cl)cc2C(=O)NCc2ccco2)cc1OC | -8% | ? | 21µM* | 6% | 3%
CN(c1cccc(NC(=O)c2ccc(N(C)S(=O)(=O)c3ccccc3)cc2)c1)S(C)(=O)=O | 11% | -15% | 15µM* | 1% | 0%
O=C1CCc2cc(S(=O)(=O)Nc3cccnc3)ccc2N1 | . | 5% | 27% | . | .
CC(Sc1nc2ccccc2c(=O)n1C)C(=O)N(C)C1CCCCC1 (centres undefined) | -5% | -18% | 18µM* | 4% | 0%
Cc1cccc(C(=O)Nc2nnc(S(=O)(=O)N(C)c3ccccc3C)s2)c1 | . | 6% | ? | . | 0%
CCOc1ccc(Oc2nc(Nc3ccc(C)cc3)nc(N(C)C)n2)nn1 | -2% | -12% | 21µM* | -1% | 0%
Cc1ccccc1-n1nc(CSc2nc3ccccc3[nH]2)c(-c2ccccc2)c1N | -8% | -27% | 23µM* | -2% | 0%
Cc1ccc(NC(=O)C2CCN(S(=O)(=O)c3ccccc3)CC2)cc1 | 11% | -10% | 15µM* | 0% | 0%
O=C(CNC(=O)c1ccc2n[nH]nc2c1)OC(C(=O)Nc1cc(C(F)(F)F)ccc1Cl)c1ccccc1 (centres undefined) | . | 3% | -20% | . | .
SMILES | Rango dissoc inh | A549 tox | Nrf2 inh | Rango complex inh | Nrf2 ARE act
COc1ccc(NC(=O)CN(C)Cc2cccs2)cc1Cl | -2% | -4% | 0% | 0% | 3%
Cc1c(C(C)C)c(=O)n(-c2ccc(S(=O)(=O)NC(C)C)cc2)n1C | -14% | -17% | 18µM* | 4% | 0%
O=C1NC(=Nc2ccccc2)S/C1=C\C=C\c1ccco1 | ? | ? | 10% | ? | 7.1µM*
c1csc(-c2nnc(N3CCCCCC3)c3ccccc23)c1 | -5% | 0% | 9% | 0% | 13µM*
CCn1c(COc2ccc(Cl)cc2)nnc1SC1CCc2ccccc2C1=O (centres undefined) | 5% | 0% | 26µM* | ? | 3%
S=C(NCc1ccco1)N1CCN(c2cccc(Cl)c2)CC1 | 12% | 7% | 15µM* | 1% | 2%
CN(C)S(=O)(=O)c1ccc2c(c1)N(CC(=O)NCc1ccccc1)C(=O)C1CCCCN21 (centres undefined) | . | -2% | . | . | 4%
Cc1cc(Cl)ccc1OC(C)C(=O)Nc1ccc(S(=O)(=O)Nc2cnc3ccccc3n2)cc1 (centres undefined) | -8% | -16% | 8.2µM* | 1% | 0%
CSc1nc(N)n2nc(-c3ccccc3)cc2n1 | -5% | 0% | ? | 0% | 7.9µM*
Cc1cc([N+](=O)[O-])ccc1NC(=O)CN1C2CCC1CC(NC(=O)NC13CC4CC(CC(C4)C1)C3)C2 (centres undefined) | 7% | -18% | 16µM* | 2% | 0%
CCN(CC)S(=O)(=O)c1ccc(C(O)=C(C#N)c2nc3ccccc3n2C)cc1 | -18% | -18% | 23µM* | 0% | -1%
COc1cc(OC)cc(C(=O)Nc2ccc(NC(=O)c3ccco3)c(Cl)c2)c1 | 7% | ? | 26µM* | 1% | 0%
C/C(=N/NC(=O)c1cccs1)c1ccco1 | -3% | 1% | 28% | 3% | 13µM*
O=C(NCC1OCCc2ccccc21)c1ccc(NC(=O)c2ccc(Cl)cc2)cc1 (centres undefined) | 17% | ? | 21µM* | 2% | 8%
CC(OC(=O)/C=C/c1ccco1)C(=O)NC1CCCCC1C (centres undefined) | 1% | -7% | 13µM* | -1% | 0%
O=C(c1cc(S(=O)(=O)NCc2ccco2)ccc1Br)N1CCOCC1 | -10% | 1% | 16% | 4% | -1%
Cc1nn(Cc2ccc(Cl)cc2Cl)c(C)c1NC(=O)NC12CC3CC(CC(C3)C1)C2 | 10% | -12% | 21µM* | -2% | -1%
Cc1ccn2c(Nc3ccccc3C)c(-c3ccccn3)nc2c1 | -9% | ? | ? | -2% | 2%
O=C(OCc1nc2ccccc2s1)c1ccc(Br)s1 | -13% | ? | . | -7% | 11µM*
Cc1cc2c(s1)c1cnn(Cc3ccc(C(F)(F)F)cc3)c(=O)c1n2C | . | -4% | 15% | . | .
COc1ccc(S(=O)(=O)N2CCOCC2)cc1NC(=O)Cc1ccccc1Cl | 1% | 3% | 0% | -2% | 0%
